# Measurements as given in PubChem BioAssay (EPA / NIEHS).
# Values joined by “and” are separate entries in the source; they are usually repeats but may differ in a detail not shown here. Identical values can stand only once. Some structures have more than one record in an assay (separate samples or runs), and their calls can disagree. Active and inactive are the calls of the source. The calls were made as follows: active = hit-call score of the fitted dose curve at least 0.9, where 1 is the maximum; inactive = score below 0.9.
# What was measured:
# [1] = read-out: Macrophage colony-stimulating factor (MCSF), CSF1 (gene 1435); assay: BSK_hDFCGF_MCSF: BioMAP Diversity Plus: hDFCGF Assay for Macrophage colony-stimulating factor (MCSF) Biomarker Activity (AID 2283060); settings: primary human foreskin fibroblasts; actives raise or lower the signal
# How it was run: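 M-CSF levels read by ELISA at 24 h post-dosing in human skin fibroblasts. Parallel cultures stained with SRB assessed cytotoxicity at the same time point; response fitted in both directions against the DMSO baseline.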
# [2] = BSK_hDFCGF_SRB: Viability Assessment in the BioMAP Diversity Plus: hDFCGF Assay (AID 2283061); settings: primary human foreskin fibroblasts;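 also: cells exposed to compound for 24 h before the read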
# How it was run: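 Viability was read as total protein: after 10% TCA fixation, wells were stained with 0.1% sulforhodamine B and read at 560 nm. Primary human foreskin fibroblasts were dosed for 24 h, with bidirectional fitting versus DMSO.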
# [3] = read-out: TIMP metallopeptidase inhibitor 1 (TIMP1), TIMP1 (gene 7076); assay: BSK_hDFCGF_TIMP1: BioMAP Diversity Plus: hDFCGF Assay for TIMP metallopeptidase inhibitor 1 (TIMP1) Biomarker Activity (AID 2283062); settings: primary human foreskin fibroblasts; actives raise or lower the signal
# How it was run: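 TIMP-1 measured by ELISA 24 h after chemical dosing of primary human skin fibroblasts, with gain or loss fitted relative to DMSO. Parallel SRB staining (560 nm) monitored overt cytotoxicity.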
# [4] = read-out: Monokine induced gamma interferon (MIG), CXCL9 (gene 4283); assay: BSK_hDFCGF_MIG: BioMAP Diversity Plus: hDFCGF Assay for Monokine induced gamma interferon (MIG) Biomarker Activity (AID 2283063); settings: primary human foreskin fibroblasts; actives raise or lower the signal
# How it was run: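 Human primary foreskin fibroblasts in the hDFCGF system, exposed to test chemical for 24 h; MIG measured by ELISA. Bidirectional curve fitting against DMSO negative control as activity baseline.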
# [5] = read-out: Matrix Metallopeptidase 1 (MMP1), MMP1 (gene 4312); assay: BSK_hDFCGF_MMP1: BioMAP Diversity Plus: hDFCGF Assay for Matrix Metallopeptidase 1 (MMP1) Biomarker Activity (AID 2283064); settings: primary human foreskin fibroblasts; actives raise or lower the signal
# How it was run: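 ELISA read-out of MMP1 from human foreskin fibroblasts (primary skin cells), 24 h post-dose. Gain or loss of signal was fitted bidirectionally versus DMSO negative control; cytotoxicity was checked by SRB in parallel cultures.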
# [6] = read-out: Vascular cell adhesion molecule 1 (VCAM1), VCAM1 (gene 7412); assay: BSK_hDFCGF_VCAM1: BioMAP Diversity Plus: hDFCGF Assay for Vascular cell adhesion molecule 1 (VCAM1) Biomarker Activity (AID 2283065); settings: primary human foreskin fibroblasts; actives raise or lower the signal;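 as to AC50: VCAM-1 protein level quantified by ELISA after 24 h chemical exposure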
# How it was run: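 ELISA readout of VCAM-1 on human dermal fibroblast primary cultures, 24 h after chemical exposure. Gain or loss of signal fitted in both directions against DMSO baseline.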
# [7] = read-out: Plasminogen activator inhibitor-1 (PAI1), SERPINE1 (gene 5054); assay: BSK_hDFCGF_PAI1: BioMAP Diversity Plus: hDFCGF Assay for Plasminogen activator inhibitor-1 (PAI1) Biomarker Activity (AID 2283066); settings: primary human foreskin fibroblasts; actives raise or lower the signal
# How it was run: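 PAI-1 levels in human dermal foreskin fibroblasts were quantified by ELISA 24 h after dosing, with gain or loss analysed against DMSO. Overt cytotoxicity was checked by sulforhodamine B total-protein staining in parallel cultures.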
# [8] = read-out: Intercellular Adhesion Molecule 1 (ICAM1), ICAM1 (gene 3383); assay: BSK_KF3CT_ICAM1: BioMAP Diversity Plus: KF3CT Assay for Intercellular Adhesion Molecule 1 (ICAM1) Biomarker Activity (AID 2283067); settings: primary human keratinocytes with fibroblasts; actives raise or lower the signal
# How it was run: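 Cell-surface ICAM-1 was measured by ELISA 24 h after dosing primary human skin keratinocytes co-cultured with fibroblasts. Parallel SRB staining tracked overt cytotoxicity. Gain or loss of signal was fitted relative to DMSO.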
# [9] = read-out: Interferon-gamma inducible Protein 10 (IP10), CXCL10 (gene 3627); assay: BSK_KF3CT_IP10: BioMAP Diversity Plus: KF3CT Assay for Interferon-gamma inducible Protein 10 (IP10) Biomarker Activity (AID 2283068); settings: primary human keratinocytes with fibroblasts; actives raise or lower the signal
# How it was run: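 KF3CT co-culture (keratinocytes + foreskin fibroblasts), 24 h compound, IP-10 by ELISA; bidirectional fit vs DMSO baseline.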
# [10] = BSK_KF3CT_SRB: Viability Assessment in the BioMAP Diversity Plus: KF3CT Assay (AID 2283069); settings: primary human keratinocytes with fibroblasts;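 also: read 24 h after compound addition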
# How it was run: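 SRB read-out at 560 nm (0.1% stain, TCA-fixed cells) gauges overt cytotoxicity in a human skin keratinocyte–fibroblast co-culture 24 h post-dosing. Signal change was fitted bidirectionally relative to DMSO control.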
SMILES,AC50 [1],AC50 [2],AC50 [3],AC50 [4],AC50 [5],AC50 [6],AC50 [7],AC50 [8],AC50 [9],AC50 [10],outcome [1],outcome [2],outcome [3],outcome [4],outcome [5],outcome [6],outcome [7],outcome [8],outcome [9],outcome [10]
Oc1ccc(C(c2ccc(O)cc2)C(Cl)(Cl)Cl)cc1,21.5 µM (active),29.3 µM (active),14.5 µM (active),26.7 µM (active),29.7 µM (active),20 µM (active),25.4 µM (active),36.4 µM (active),33.2 µM (active),24.1 µM (active),–,–,–,–,–,–,–,–,–,–
c1ccc(Nc2ccccc2)cc1,–,–,–,–,–,–,–,–,–,–,inactive,inactive,inactive,inactive,inactive,inactive,inactive,inactive,inactive,inactive
CCNc1nc(N)nc(Cl)n1,–,–,–,–,–,–,–,–,–,–,inactive,inactive,inactive,inactive,inactive,inactive,inactive,inactive,inactive,inactive
C[C@]12CC[C@@H]3c4ccc(O)cc4C[C@@H](CCCCCCCCCS(=O)CCCC(F)(F)C(F)(F)F)[C@H]3[C@@H]1CC[C@@H]2O (some centres undefined),–,–,–,–,–,–,1.64 µM (active),–,–,–,inactive,inactive,inactive,inactive,inactive,inactive,–,inactive,inactive,inactive
CC1(C)C(C=C(Cl)Cl)C1C(=O)OCc1cccc(Oc2ccccc2)c1 (centres undefined),–,–,–,–,–,–,–,–,–,–,inactive,inactive,inactive,inactive,inactive,inactive,inactive,inactive,inactive,inactive
CCCCC(CC)COC(=O)c1ccccc1C(=O)O (centres undefined),9.84 µM (active),–,–,13.8 µM (active),–,10.2 µM (active),–,–,–,–,–,inactive,inactive,–,inactive,–,inactive,inactive,inactive,inactive
CCCN(CCC)C(=O)SCC,–,–,–,–,–,–,–,–,36.1 µM (active),–,inactive,inactive,inactive,inactive,inactive,inactive,inactive,inactive,inactive,inactive
CC(C)(c1ccc(O)cc1)c1ccc(O)cc1,–,–,–,–,–,8.38 µM (active),–,–,–,–,inactive,inactive,inactive,inactive,inactive,inactive,inactive,inactive,inactive,inactive
S=C(S)NCCNC(=S)S.[Mn+2].[S-]C([S-])=NCCN=C([S-])[S-].[Zn+2],1.41 µM (active),–,–,–,–,5.37 µM (active) and 12.4 µM (active),–,–,–,–,inactive,inactive,inactive,inactive,inactive,inactive,inactive,inactive,inactive,inactive
Cc1nn(C)c(Oc2ccccc2)c1C=NOCc1ccc(C(=O)OC(C)(C)C)cc1,18.8 µM (active),15.4 µM (active),–,–,34.5 µM (active),13.9 µM (active),24.2 µM (active),–,13 µM (active),–,–,–,inactive,inactive,–,–,–,inactive,–,inactive
COC(=O)c1cccc(C)c1S(=O)(=O)NC(=O)Nc1nc(OCC(F)(F)F)nc(N(C)C)n1,–,–,–,–,–,–,–,–,–,–,inactive,inactive,inactive,inactive,inactive,inactive,inactive,inactive,inactive,inactive
CCN(Cc1c(F)cccc1Cl)c1c([N+](=O)[O-])cc(C(F)(F)F)cc1[N+](=O)[O-],–,–,–,20 µM (active),9.24 µM (active),–,–,–,2.54 µM (active),–,inactive,inactive,inactive,–,–,inactive,inactive,inactive,–,inactive
COc1nc(C)nc(NC(=O)NS(=O)(=O)c2ccccc2OCCCl)n1,–,–,–,–,–,–,–,–,–,–,inactive,inactive,inactive,inactive,inactive,inactive,inactive,inactive,inactive,inactive
CCOC(=O)[C@H](C)Oc1ccc(Oc2nc3ccc(Cl)cc3o2)cc1,–,0.508 µM (active),–,–,–,–,–,–,25.3 µM (active),–,inactive,–,inactive,inactive,inactive,inactive,inactive,inactive,–,inactive
CCN(CC)C(=O)c1cccc(C)c1,–,–,–,–,–,–,–,–,–,–,inactive,inactive,inactive,inactive,inactive,inactive,inactive,inactive,inactive,inactive
CCSC(=O)N(CC(C)C)CC(C)C,–,–,–,–,–,–,–,–,–,–,inactive,inactive,inactive,inactive,inactive,inactive,inactive,inactive,inactive,inactive
O=C(Nc1ccc([N+](=O)[O-])cc1Cl)c1cc(Cl)ccc1O,0.912 µM (active),0.063 µM (active),0.149 µM (active),0.148 µM (active),0.227 µM (active),0.148 µM (active),0.148 µM (active),1.24 µM (active),0.148 µM (active),0.148 µM (active),–,–,–,–,–,–,–,–,–,–
COCCO,–,–,–,–,–,–,–,–,–,–,inactive,inactive,inactive,inactive,inactive,inactive,inactive,inactive,inactive,inactive
